The campaign covered roughly 91,000 compounds. About 160 (0.18%) were called active. This is one part of a sample in which actives are shown more often than they occur. A number with no mark means an inactive call.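 How the source made its calls: active means inhibition above the batch mean plus 3 SD and confirmed as a hit by visual image inspection (cut at about 30% in these data, passing the limit was not always enough); inconclusive means above the inhibition threshold but rejected on visual inspection; inactive means the rest.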

For orientation: inhibition means the relative decrease from the control value, in per cent.

This test in a line: disruptors of actin filament network in HUVEC – imaging, phalloidin staining, high-content imaging, primary screen (AID 836). Conditions: HUVEC TNFa F-actin phalloidin imaging, at 2 µM, active compounds read high.
With `CCC(=O)OCc1c(C(F)(F)F)nn(C)c1Oc1cccc(C(F)(F)F)c1`, the inhibition was -4%. In the case of `O=c1c2ccccc2nc2n1C(CSc1ccc(Cl)cc1)CN2` (centres undefined), the inhibition is -15.2%. Regarding `COc1cc(C2C(C(=O)OCCC#N)=C(C)NC3=C2S(=O)(=O)c2ccccc23)cc(OC)c1OC` (centres undefined), the inhibition is -21.9%.

As to `COc1ccc(-c2nnc(SCC(=O)NC3CCCCC3)o2)cc1OC`, the inhibition was 30.5% (active).

`O=C(/C=C/c1cc2c(cc1Br)OCO2)NCc1ccc(Cl)cc1`: the inhibition was 7.8%. For `CC1=C(C(=O)Nc2ccc(Cl)cc2)C(c2ccco2)NC(=O)N1` (centres undefined), the inhibition is -60.1%. Take `COC(=O)C(C)Oc1ccc2c(-c3cccc([N+](=O)[O-])c3)cc(=O)oc2c1` (centres undefined): the inhibition is 19.5%. In the case of `CCc1cccc2c(C=C(C#N)C#N)cn(CC(=O)N3CCCCC3)c12`, the inhibition is 9.3%. With `N#C/C(=C1/CCCN1)c1ccccn1` the figure was -5.5%; with `CCOC(=O)NNC(=O)c1ccc(Cl)cc1`, 18%; with `N#CC1=C(N)N(c2ccc(F)cc2)C(=O)C1`, -25.3%. Turning to `O=C(/C=C/Nc1ccccc1OC(F)(F)F)C(F)(F)F`, the inhibition is 6.2%. Take `CC(=O)c1nn(-c2cccc(Br)c2)cc1C(=O)c1cccc2ccccc12`: the inhibition is 18.2%.

Consider `COc1cc(/C=C(/NC(=O)c2ccccc2)C(=O)Nc2cccc(O)c2)c([N+](=O)[O-])cc1OC`, for which the inhibition is 7.4%. With `Cn1c2c(c(=O)n(C)c1=O)[C@@H]1c3c(ccc4ccccc34)OC[C@@H]1CO2` the figure was 8.1%; with `CC(CNc1ccc([N+](=O)[O-])cc1)NC(=O)c1ccccc1Br` (centres undefined), -6.1%.

`Cc1cccc(-n2cnc(C(=O)Nc3cccnc3)c2)n1`: the inhibition was 1.4%. On to `Cc1cc(C)cc(OCC(=O)Nc2nc3ccc([N+](=O)[O-])cc3s2)c1`, for which the inhibition is -19.8%. As to `Cn1c2ccccc2n2c(=O)c(=O)n(CC(=O)c3ccc(F)cc3)nc12`, the inhibition is -17.3%. The figure for `CC(C)CC(=O)N1CCC(O)(CS(=O)(=O)Cc2ccccc2)CC1` is 34.4%; for `Cc1n[nH]c(=O)n1-c1ccc(Oc2ccccc2)cc1` it is 22.6%. `Cc1nc(NC2=NC(C(=O)Nc3ccc(Cl)cc3)CC(=O)N2)nc2ccccc12` (centres undefined): the inhibition is 7.9%.

Take `COc1cccc(/C=N/NC(=O)c2cccc([N+](=O)[O-])c2)c1OS(=O)(=O)c1ccc(C)cc1`: the inhibition is -0.8%. With `COCCCn1c(SCc2cccc(OC)c2)nc2cc(OC)c(OC)cc2c1=N` the figure was 3.7%; with `Cc1ccc(N2CCN(C3=NC(=O)/C(=C\c4cccs4)S3)CC2)cc1`, 24.1%. Regarding `Nc1c(-c2cccc(Cl)c2)cnn1-c1cccc([N+](=O)[O-])c1`, the inhibition was 14.9%. With `Cc1nn(-c2ccccc2)c(Cl)c1C(=O)Nc1ccccc1` the figure was -7.8%.

On to `COc1nc(-c2ccc(Cl)cc2)ccc1-c1noc(-c2cccs2)n1`, for which the inhibition is 19.6%. On to `Fc1ccccc1COc1ccccc1CNCc1ccncc1`, for which the inhibition was -4.1%. `C/C(=N/NC(=O)c1ccc(NC(=O)c2ccc(F)cc2)cc1)c1ccccc1`: the inhibition is -18.2%.

Take `COc1ccc(C(=S)Nc2ccccc2)cc1`: the inhibition was 2.8%.

With `O=C(O)c1ccccc1NC(=S)NC(NC(=O)c1ccccc1[N+](=O)[O-])C(Cl)(Cl)Cl` (centres undefined), the inhibition is -20.2%. As to `N#C/C(=C/c1ccc(Cl)cc1)NC(=O)c1ccccc1`, the inhibition is -6.5%. In the case of `COc1ccc(/C=C(/NC(=O)c2ccc(C)cc2)c2nc3ccccc3[nH]2)cc1OC`, the inhibition is 24.6%.

For the compound `O=C(CCc1ccc(S(=O)(=O)NC2CCCCC2)cc1)NCc1ccccc1`, the inhibition was -16.8%. Take `CCCCOC(=O)Nc1sc2nc(C)cc(C)c2c1-n1cccc1`: the inhibition was 14.1%. As to `CC(C)(C)NS(=O)(=O)c1ccc(NC(=O)NC2CCCCC2)cc1`, the inhibition was 2.8%. The figure for `O=C1c2cccc3cc(Br)cc(c23)C(=O)N1Nc1ccccc1` is -0.3%; for `CCn1cc(C(=O)N/N=C(/C)c2ccc(F)cc2)c(=O)c2cc(F)c(N3CCCC3)cc21` it is 15.8%; for `COc1ccc(OC)c2sc(NC(=O)C3COc4ccccc4O3)nc12` (centres undefined) it is -2.9%.

Consider `CCCCCCOC(=O)NCC(O)c1ccccc1` (centres undefined), for which the inhibition is 61.8% (active). On to `O=C(CSc1ccc(/C=N/NC(=O)c2cccc(F)c2)o1)Nc1ccccc1`, for which the inhibition is 1.1%. Regarding `COc1ccc(CCNC(=O)CSc2nnc(-c3cccc(F)c3)o2)cc1OC`, the inhibition is 2.3%.

Take `Cc1ccc(OCC(=O)Nc2cccc3c2CCCC3)cc1C`: the inhibition is -5.6%. Regarding `Cc1nc(C)c(C(=O)N(c2ccc(C)c(C)c2)C(C(=O)NCc2ccco2)c2ccccc2)s1` (centres undefined), the inhibition is 29.1%. Turning to `Cc1ccc(-c2nc3ccccc3[nH]2)cc1NC(=O)c1sc2ccccc2c1Cl`, the inhibition is -19%.

With `CC1CC(C)CN(S(=O)(=O)c2cccc(C(=O)N3C(=O)c4cccc(N)c4C3=O)c2)C1` (centres undefined), the inhibition was -15.2%. As for `O=C(COc1ccc(Br)cc1F)NC1CCN(Cc2ccccc2)CC1`, the inhibition is -0.2%. In the case of `COc1ccc(-c2csc3nc(-c4ccccc4F)oc(=O)c23)cc1OC`, the inhibition is -3.2%. With `CSc1ccc(C#N)cc1NC(=O)c1cccc(Cl)c1`, the inhibition was 3.3%.

On to `COC(=O)c1ccc(C(=O)OC)c(NC(=S)N2CCCCC2)c1`, for which the inhibition was -4.3%. As for `C=CCOc1c2ccc(C(=O)N(CC)c3ccc(OC)cc3)cc2nn1C`, the inhibition was 12.9%.

With `Cc1cccc(NC(=O)c2ccc(OCC(=O)NCc3ccccc3)cc2)c1C`, the inhibition is 4.9%. Regarding `O=C(Nc1ncc2c(n1)CC(c1ccco1)CC2=O)c1ccc(Cl)cc1` (centres undefined), the inhibition is 100% (active). As for `Cc1ccc(C(=O)N/C(=C/C=C/c2ccccc2)C(=O)NCc2ccco2)cc1`, the inhibition was 19.4%. Consider `COC(=O)c1ccc(C2C(Oc3ccccc3C)C(=O)N2CCc2ccc(OC)c(OC)c2)cc1` (centres undefined), for which the inhibition is 3.1%.

On to `Cc1ccc(NC(=S)Nc2ncccc2C)c(C)c1`, for which the inhibition is -17.2%. Regarding `COc1cccc(C(=O)NNC(=O)c2ccccc2Br)c1`, the inhibition is -16.2%.

Regarding `O=C(Nc1ccccc1)O/N=C1\CCCCC1c1ccc([N+](=O)[O-])cc1[N+](=O)[O-]` (centres undefined), the inhibition is -8.4%.

Take `Cc1cc(C)c2c3c(sc2n1)C(c1ccccc1)C(C#N)=C(N)O3` (centres undefined): the inhibition was 7.5%.

In the case of `C=CCOc1cccc(CNn2cn[nH]c2=S)c1`, the inhibition was 0.7%. Regarding `CCOc1ccc(-c2c(C)n([O-])c3c([n+]2=O)CCCC3)cc1`, the inhibition is -18.2%.

As to `O=C1c2oc3ccccc3c(=O)c2C(c2cccc(O)c2)N1c1ccccn1` (centres undefined), the inhibition is -31.1%. `O=C(Nc1nc(-c2ccc3c(c2)OCO3)cs1)c1ccncc1`: the inhibition was -6.9%.

Take `Cc1c(C(=O)NCc2ccccc2)cnn1-c1ccccc1`: the inhibition was -6.2%. Regarding `CC1CCc2c(c3ccccc3[nH]c2=O)O1` (centres undefined), the inhibition is 3%. With `COc1ccc(Cl)cc1NC(=O)CN(C)C(=O)CNC(=O)C12CC3CC(CC(C3)C1)C2` the figure was 16%; with `O=C(CCc1ccc(S(=O)(=O)N2CCOCC2)cc1)Nc1ccc2ccccc2c1`, -5%; with `CCOC(=O)CSc1ncc(-c2cccc(Cl)c2)cn1`, -17.9%. For the compound `CCCc1ccc(-c2c(C)sc(NC(=O)c3ccnn3C)c2C#N)cc1`, the inhibition was 10%. With `CCCn1nnnc1NC(=O)COc1ccc(Cl)cc1C` the figure was 0.8%.

Take `CC(C)C(C)NC(=O)COc1ncnc2ccccc12` (centres undefined): the inhibition was 2.1%. `CC(=O)NNc1cc(=O)c2c(=O)n(C)c(=O)n(C)c2[nH]1`: the inhibition was -8.3%. With `Cc1c(CCO)c(=O)[nH]n1C(=O)c1c(F)cccc1F` the figure was 14.6%; with `Cc1cccc(C)c1NC(=O)c1ccc(CN2CCc3ccccc3C2)cc1`, -19.9%.

For the compound `O=C(Nc1cc(C(F)(F)F)ccc1Cl)c1cc2nc3c(c(C(F)(F)F)n2n1)CCCC3`, the inhibition was 0.6%. Take `CCOC(=O)CC(=O)CSc1nc(-c2ccccc2)cc(-c2ccc(Cl)cc2)c1C#N`: the inhibition was -2.9%. With `COc1ccc(O)c(C=Nc2cc(C)on2)c1`, the inhibition was 73.6% (active). With `Cc1ccc(C)c(NC(=O)C2Cc3ccccc3CN2C(=O)OCc2ccccc2)c1` (centres undefined), the inhibition was 26.6%. In the case of `Cc1cccc(COc2ccccc2/C=N/Nc2ccc([N+](=O)[O-])cc2)c1`, the inhibition was 15.8%. Take `CC(=O)c1cn(CCCCCCCCCCn2cc(C(C)=O)c(=O)[nH]c2=O)c(=O)[nH]c1=O`: the inhibition is 6.8%.

In the case of `CC(Oc1ccc(F)cc1F)C(=O)/C=C/N(C)C` (centres undefined), the inhibition was -4.4%. In the case of `O=C(Cc1ccccc1)N/N=C/c1ccc(Cl)cc1Cl`, the inhibition is 0.1%.

Take `Cc1cc(N=CC2=C(O)CCCC2=O)no1`: the inhibition is 3.6%. As for `CC(C)(C)c1cc2cccnc2n1Cc1ccccc1`, the inhibition was -13.7%. On to `O=C1c2oc3ccc(Br)cc3c(=O)c2C(c2cccc(F)c2)N1CCO` (centres undefined), for which the inhibition was 7.4%. The figure for `COc1cc(C(=O)NC(=S)NCc2ccco2)cc(OC)c1OC` is -26%; for `COc1ccccc1OCCNc1cc(N2CCOCC2)ccc1[N+](=O)[O-]` it is 5.1%. Regarding `Cc1ccc(S(=O)(=O)N(CC(=O)NCCSC2CCCCC2)c2ccccc2F)cc1`, the inhibition was 1.5%. With `Cc1[nH]n(-c2ccccc2)c(=O)c1CCOC(=O)c1ccc(C(F)(F)F)cc1`, the inhibition is -0.4%. Take `Cc1ccccc1OCc1nnc(SCC(=O)N2c3ccccc3Sc3ccc(Cl)cc32)o1`: the inhibition is -79.4%. `COc1cc(/C=N/O)cc(Br)c1OCc1cccc(Cl)c1`: the inhibition was -41.4%. `CCN(CC)C(=O)CSC1c2ccccc2C(=O)N1c1ccccc1` (centres undefined): the inhibition is -35.9%. Take `Cc1ccc(NC(=S)NC2CCCC2)cc1`: the inhibition is 0.9%.
